Common to all, as to format: functional
The target in test [1] is Solute carrier family 2, facilitated glucose transporter member 1 (Homo sapiens) (UniProt P11166). Kind of test: ST_JUDE_LEISH: Cytotoxicity at 2uM final concentration against transgenic Leishmania Mexicana promastigotes LmGLUT1 that are glucose transport deficient and complemented with the human glucose transporter GLUT1. Activity is measured by DNA content using SYBR green in vitro.

Test [2] deals with Hexose transporter 1 (Plasmodium falciparum) (UniProt O97467). Kind of test: ST_JUDE_LEISH: Cytotoxicity at 2uM final concentration against transgenic Leishmania Mexicana promastigotes LmPfHT that are glucose transport deficient and complemented with the Plasmodium falciparum hexose transporter. Activity is measured by DNA content using SYBR green in vitro.
Test [3] addresses Glucose transporter (Leishmania mexicana) (UniProt O61059). Kind of test: ST_JUDE_LEISH: Cytotoxicity at 2uM final concentration against transgenic Leishmania Mexicana promastigotes LmGT2 that are glucose transport deficient and complemented with the L. Mexicana glucose transporter 2. Activity is measured by DNA content using SYBR green in vitro.

Among the data in ChEMBL document CHEMBL3433997, “St. Jude Leishmania screening dataset” (2016) are inhibition values, retold here.

A word on the inhibition: it is the change of the read-out against control, counted positive when it falls.

Solute carrier family 2, facilitated glucose transporter member 1 (Homo sapiens), sequence (P11166 whole entry): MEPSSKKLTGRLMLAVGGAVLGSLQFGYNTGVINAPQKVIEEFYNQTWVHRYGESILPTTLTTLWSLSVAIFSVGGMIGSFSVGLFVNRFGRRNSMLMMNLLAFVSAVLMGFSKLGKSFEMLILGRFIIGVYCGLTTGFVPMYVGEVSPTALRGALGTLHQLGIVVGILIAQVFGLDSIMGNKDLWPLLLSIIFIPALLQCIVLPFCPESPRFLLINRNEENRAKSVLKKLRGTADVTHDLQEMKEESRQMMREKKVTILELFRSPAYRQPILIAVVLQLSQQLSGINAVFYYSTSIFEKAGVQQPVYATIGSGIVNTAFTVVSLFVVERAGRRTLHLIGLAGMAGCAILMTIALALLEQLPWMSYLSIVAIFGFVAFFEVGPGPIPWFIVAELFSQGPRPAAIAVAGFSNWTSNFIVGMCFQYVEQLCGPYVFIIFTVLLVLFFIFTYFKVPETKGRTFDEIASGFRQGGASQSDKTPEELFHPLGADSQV

For the molecule `Cc1cc(C(=O)NCc2ccc(-c3c(C)noc3C)cc2)n(-c2ccccc2)n1`, the inhibition came out at 4.79% in test [1], 4.63% in test [2] and 3.34% in test [3].
For `CCN(CC)C(=O)C1CCN(C(C(=O)N2CCN(CC(=O)N3CCCC3)CC2)c2cc3ccccc3o2)CC1` (stereo not drawn) the same measures were 2.21%, 0.62% and 1.61%.
Turning to `CC(=O)Nc1ccc(C(=O)Nc2ccc(-c3cccc(-c4nc5cc(F)ccc5[nH]4)c3)cc2)cn1`, the results for the inhibition in test [1], in test [2] and in test [3] were 0.13%, 1.66% and -4.38%, respectively.
As for `O=C(/C=C/c1ccccc1Cl)Nc1ccc(Br)c(OCCN2CCN(CCN3CCCC3)CC2)c1`, the results for the inhibition in test [1], in test [2] and in test [3] were 4.13%, 3.71% and 4.6%, respectively.
On to `COc1ccc2c(c1C1CCN(CCCCNC(=O)c3ccc(-c4ccc(Cl)cn4)cc3)CC1)CCCC2`, for which the inhibition in test [1] amounted to 2.21%; in test [2] it was 2.74%; in test [3], 3.95%.
Consider `FC(F)(F)c1ccc2[nH]c(-c3ccc(-c4ccc(CNCC5CCCO5)cc4)s3)nc2c1` (stereo not drawn), for which the inhibition in test [1] was -1.55%; in test [2], 0.38%; in test [3] it was -1.62%.
Regarding `CC(=O)Nc1cccc(C(=O)Nc2cccc(-c3cccc(-c4nc5ccccc5[nH]4)c3)c2)c1`, the inhibition in test [1] was 16.4%; in test [2] it was 15.5%; in test [3], 17.4%.
As to `Cc1ccc(NS(=O)(=O)c2ccc(-c3ccccc3)cc2)c(Cn2cnc(N3CCCNCC3)cc2=O)c1`, the results for the inhibition in test [1], in test [2] and in test [3] were 4.14%, 3.45% and -3.65%, respectively.
Consider `COc1ccc(-c2cnc3[nH]cc(-c4ccc(CCC(=O)O)cc4)c3c2)cn1`, for which the inhibition was 5.06% in test [1], 4.52% in test [2] and 6.38% in test [3].
Take `CCOC(=O)c1ccc(NC(=O)Nc2cccc(-c3cccc(-c4nc5ccccc5[nH]4)c3)c2)cc1`: the inhibition amounted to 10.4% in test [1], 7.84% in test [2] and 8.27% in test [3].
For `CCCc1c(Cl)cc(CNCCCNc2nc3ccncc3[nH]2)cc1Cl`, the inhibition was 1.35% in test [1], 3.89% in test [2] and 1.39% in test [3].
As to `Cc1cc(-c2cccc(CNC3CCN(C)CC3)c2)ccc1S(=O)(=O)NC1CCC1`, the values for the inhibition in test [1], in test [2] and in test [3] were 2.28%, 1.62% and 0.45%, respectively.
For `N#Cc1ccc(-c2ccc(C(=O)NCCCCN3CCC(n4cnc5ccccc54)CC3)cc2)cc1` the same measures were 3.46%, 3.72% and 5.28%.
Take `Cc1c(CNCCCNc2cc(=O)c3ccccc3[nH]2)sc(/C=N/O)c1Br`: the results for the inhibition in test [1], in test [2] and in test [3] were 5.48%, 3.79% and 5.31%, respectively.
Regarding `N#Cc1ccc(CN2CCC(Oc3ccc(NC(=O)c4ccccc4)cc3Cl)CC2)cc1`, the inhibition is 0.83% in test [1], -1.16% in test [2] and 1.28% in test [3].
With `Nc1ccc(-c2ccc3ccnc(N)c3c2)cn1`, the inhibition in test [1] is 1.94%; in test [2], -1.53%; in test [3], 2.84%.
For `CN1CCN(CCCN(Cc2cccc(-c3cccc(CNC4CCCC4)c3)c2)C(=O)/C=C/c2ccccc2)CC1` the same measures were -1.1%, -0.02% and -2.44%.
With `CC(=O)N(C)/N=C/[C@H](CCc1ccccc1)NC(=O)[C@H](CC(C)C)NC(=O)c1cccc(OCCN2CCOCC2)c1`, the figures for the inhibition in test [1], in test [2] and in test [3] were 9.6%, 9.59% and 8.5%, respectively.
As to `N=C(N)NCCCN(Cc1ccccc1)c1ccccc1`, the inhibition in test [1] was determined as 3.87%; in test [2], 2.61%; in test [3] it was 1.89%.
`CC(C)C(C(=O)n1ncc2c3c(N)nc(N)nc3ccc21)C(C)C`: the values for the inhibition in test [1], in test [2] and in test [3] were 87.4%, 86.9% and 78.4%, respectively.
On to `O=C(Nc1cccc(CN2CCN(Cc3ccc(O)cc3)CC2)c1)c1cc2ccccc2s1`, for which the inhibition was 8.18% in test [1], 7.34% in test [2] and 8.57% in test [3].
On to `NC(=O)C1CCN(Cc2ccc(-c3cccc(-c4nc5cc(F)ccc5[nH]4)c3)cc2)CC1`, for which the values for the inhibition in test [1], in test [2] and in test [3] were -0.89%, -0.57% and -1.49%, respectively.
For `CC(=O)c1ccc(N2CCN(CCC3(c4ccc(Cl)c(Cl)c4)COCN(C(=O)c4ccccc4)C3)CC2)cc1` (stereo not drawn), the values for the inhibition in test [1], in test [2] and in test [3] were 4.7%, 1.18% and -0.21%, respectively.
`COc1ccc(CCCc2nc(N)nc(N)c2-c2ccc(Cl)cc2)cc1`: the values for the inhibition in test [1], in test [2] and in test [3] were 6.21%, 6.84% and 3.75%, respectively.
`COc1ccc(CNC2CCN(C)CC2)cc1-c1ccc(S(=O)(=O)NCc2ccccc2)c(C)c1`: the inhibition in test [1] was determined as 7.68%; in test [2] it was 8.41%; in test [3], 7.94%.
As for `COCCN(C)CCCOc1cc2c(cc1OC)ncn2-c1cc(OCc2ccccc2C(F)(F)F)c(C(N)=O)s1`, the inhibition in test [1] was determined as 2.27%; in test [2], 4.55%; in test [3] it was 1.49%.
As for `CC(CNC(=N)c1cccc(C(=N)NCC(C)Oc2cccc(C3CCCCC3)c2)n1)Oc1cccc(C2CCCCC2)c1` (stereo not drawn), the values for the inhibition in test [1], in test [2] and in test [3] were 5.5%, 4.37% and 0.74%, respectively.
Consider `Cc1ccc2c(OCCN3CCC(Cc4cc5c(cc4F)OCC(=O)N5)CC3)cc(F)cc2n1`, for which the inhibition in test [1] came to 5.35%; in test [2] it was 4.63%; in test [3], 3.85%.
In the same order, the values of `CS(=O)(=O)c1ccc(OCCCN(Cc2ccccc2C(F)(F)F)c2ccc(C#N)c(C(F)(F)F)c2)cc1` are 1.51%, 3.33% and 0.65%.
Take `CC(=O)Nc1ccc2[nH]cc(C3CCN(CCC4CCN(C(=O)/C=C/c5ccc(Cl)c(Cl)c5)CC4)CC3)c2c1`: the inhibition was 8.34% in test [1], 7.25% in test [2] and 5.15% in test [3].
For `CC(Oc1c(C2CCN(CCCCNC(=O)c3ccc(-c4ccc(Cl)cc4)cc3)CC2)ccc2c1CCCC2)C(N)=O` (stereo not drawn) the same measures were -0.63%, -0.36% and -0.27%.
